In PubChem BioAssay AID1159580 (chemical genetic matrix, 2015):
Out of some 5,500 compounds screened, about 2,000 (36%) were called active. Inconclusive results (about 18%) are left out. Rule as the data show it: active = normalized growth mostly below about 0.91 (no sharp cut-off); inconclusive = no clear call, values can overlap the other calls; inactive = mostly above about 0.92. This is one part of the list.

Assay: chemical genetic growth profiling, strain panel (AID 1159580);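 also: tested at 20 µM; growth read once vehicle control cultures reached saturation at 30 °C; 1 = growth at the plate median or of vehicle wells; lower values mean less growth of the strain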
Conditions: growth OD

Measured: normalized growth

C[C@@H]1CC[C@@]2(OC1)O[C@H]1CC3C4CC[C@H]5C[C@@H](O)CC[C@]5(C)C4CC[C@]3(C)[C@H]1[C@@H]2C (stereo not given in full)
inactive: S. cerevisiae deletion strains, locus YJR066W, strain TOR1, hits give low values 0.945 | S. cerevisiae deletion strains, locus YJR075W, strain HOC1, hits give low values 0.981 | S. cerevisiae deletion strains, locus YKL009W, strain mrt4, hits give low values 0.991 | S. cerevisiae deletion strains, locus YKL068W, hits give low values 0.981 | S. cerevisiae deletion strains, locus YKL085W, strain MDH1 (second series), hits give low values 0.977 | S. cerevisiae deletion strains, locus YKL085W, strain MDH1, hits give low values 0.977 | S. cerevisiae deletion strains, locus YKL160W, strain elf1, hits give low values 0.996 | S. cerevisiae deletion strains, locus YKR001C, strain vps1, hits give low values 0.987 | S. cerevisiae deletion strains, locus YKR026C, strain gcn3, hits give low values 0.984 | S. cerevisiae deletion strains, locus YKR091W, strain srl3, hits give low values 0.986 | S. cerevisiae deletion strains, locus YLL001W, strain dnm1, hits give low values 1 | S. cerevisiae deletion strains, locus YLL026W, hits give low values 0.988 | S. cerevisiae deletion strains, locus YLL041C, strain sdh2, hits give low values 1 | S. cerevisiae deletion strains, locus YLR027C, strain aat2, hits give low values 0.988 | S. cerevisiae deletion strains, locus YLR039C, strain RIC1, hits give low values 1.01 | S. cerevisiae deletion strains, locus YLR058C, strain SHM2, hits give low values 0.991 | S. cerevisiae deletion strains, locus YLR102C, strain apc9, hits give low values 0.977 | S. cerevisiae deletion strains, locus YLR113W, strain HOG1, hits give low values 0.999 | S. cerevisiae deletion strains, locus YLR221C, strain rsa3, hits give low values 1.02 | S. cerevisiae deletion strains, locus YLR258W, strain gsy2, hits give low values 1 | S. cerevisiae deletion strains, locus YLR262C, strain YPT6 (second series), hits give low values 1.02 | S. cerevisiae deletion strains, locus YLR268W, strain sec22, hits give low values 1 | S. cerevisiae deletion strains, locus YLR320W, strain mms22, hits give low values 0.99 | S. cerevisiae deletion strains, locus YLR342W, strain FKS1, hits give low values 0.976 | S. cerevisiae deletion strains, locus YLR357W, strain rsc2, hits give low values 0.973 | S. cerevisiae deletion strains, locus YLR370C, strain arc18, hits give low values 0.997 | S. cerevisiae deletion strains, locus YLR371W, strain rom2, hits give low values 0.979 | S. cerevisiae deletion strains, locus YLR384C, strain iki3, hits give low values 0.993 | S. cerevisiae deletion strains, locus YLR418C, strain cdc73, hits give low values 0.973 | S. cerevisiae deletion strains, locus YML016C, strain PPZ1, hits give low values 1 | S. cerevisiae deletion strains, locus YML032C, strain rad52, hits give low values 0.997 | S. cerevisiae deletion strains, locus YML120C, strain ndi1, hits give low values 1.01 | S. cerevisiae deletion strains, locus YML124C, strain tub3, hits give low values 0.983 | S. cerevisiae deletion strains, locus YMR058W, strain fet3, hits give low values 0.996 | S. cerevisiae deletion strains, locus YMR078C, strain ctf18, hits give low values 0.969 | S. cerevisiae deletion strains, locus YMR125W, strain sto1, hits give low values 0.984 | S. cerevisiae deletion strains, locus YMR129W, hits give low values 0.987 | S. cerevisiae deletion strains, locus YMR205C, strain PFK2, hits give low values 1 | S. cerevisiae deletion strains, locus YMR223W, strain ubp8, hits give low values 0.979 | S. cerevisiae deletion strains, locus YMR231W, strain pep5, hits give low values 0.998 | S. cerevisiae deletion strains, locus YMR263W, strain SAP30, hits give low values 0.976 | S. cerevisiae deletion strains, locus YMR307W, strain GAS1, hits give low values 1.23 | S. cerevisiae deletion strains, locus YNL067W, strain RPL9B, hits give low values 0.974 | S. cerevisiae deletion strains, locus YNL071W, strain lat1, hits give low values 0.996 | S. cerevisiae deletion strains, locus YNL183C, strain NPR1, hits give low values 0.975 | S. cerevisiae deletion strains, locus YNL209W, strain ssb2, hits give low values 0.983 | S. cerevisiae deletion strains, locus YNL233W, strain BNI4, hits give low values 0.99 | S. cerevisiae deletion strains, locus YNL248C, strain rpa49, hits give low values 1 | S. cerevisiae deletion strains, locus YNL250W, strain rad50, hits give low values 0.955 | S. cerevisiae deletion strains, locus YNL271C, strain bni1, hits give low values 0.983 | S. cerevisiae deletion strains, locus YNL298W, strain CLA4, hits give low values 0.972 | S. cerevisiae deletion strains, locus YNL307C, strain MCK1, hits give low values 0.989 | S. cerevisiae deletion strains, locus YNL322C, strain KRE1 (second series), hits give low values 0.987 | S. cerevisiae deletion strains, locus YNL322C, strain KRE1, hits give low values 0.987 | S. cerevisiae deletion strains, locus YNR049C, strain mso1, hits give low values 0.983 | S. cerevisiae deletion strains, locus YNR052C, strain pop2, hits give low values 0.962 | S. cerevisiae deletion strains, locus YOL006C, strain TOP1, hits give low values 1.14 | S. cerevisiae deletion strains, locus YOL012C, strain htz1 0.991 | S. cerevisiae deletion strains, locus YOL147C, strain pex11, hits give low values 0.978 | S. cerevisiae deletion strains, locus YOR001W, strain rrp6, hits give low values 0.999 | S. cerevisiae deletion strains, locus YOR061W, strain CKA2, hits give low values 0.996 | S. cerevisiae deletion strains, locus YOR069W, strain VPS5, hits give low values 0.983 | S. cerevisiae deletion strains, locus YOR070C, strain gyp1, hits give low values 0.965 | S. cerevisiae deletion strains, locus YOR080W, strain dia2, hits give low values 0.996 | S. cerevisiae deletion strains, locus YOR083W, strain WHI5, hits give low values 0.992 | S. cerevisiae deletion strains, locus YOR106W, strain vam3, hits give low values 0.983 | S. cerevisiae deletion strains, locus YOR136W, strain idh2, hits give low values 0.992 | S. cerevisiae deletion strains, locus YOR144C, strain elg1, hits give low values 0.988 | S. cerevisiae deletion strains, locus YOR184W, strain ser1, hits give low values 1.03 | S. cerevisiae deletion strains, locus YOR231W, strain MKK1, hits give low values 0.998 | S. cerevisiae deletion strains, locus YOR265W, strain rbl2, hits give low values 0.995 | S. cerevisiae deletion strains, locus YOR270C, strain vph1, hits give low values 1.03 | S. cerevisiae deletion strains, locus YOR290C, strain snf2, hits give low values 1.01 | S. cerevisiae deletion strains, locus YOR316C, strain cot1, hits give low values 0.962 | S. cerevisiae deletion strains, locus YPL051W, strain arl3, hits give low values 0.997 | S. cerevisiae deletion strains, locus YPL078C, strain atp4, hits give low values 1 | S. cerevisiae deletion strains, locus YPL106C, strain sse1, hits give low values 0.972 | S. cerevisiae deletion strains, locus YPL240C, strain hsp82, hits give low values 0.977 | S. cerevisiae deletion strains, locus YPL256C, strain CLN2, hits give low values 0.999 | S. cerevisiae deletion strains, locus YPR119W, strain clb2, hits give low values 0.979 | S. cerevisiae deletion strains, locus YPR141C, strain kar3, hits give low values 0.951 | S. cerevisiae deletion strains, locus YPR163C, strain tif3, hits give low values 0.959 | S. cerevisiae deletion strains, locus YPR167C, strain met16, hits give low values 0.985 | S. cerevisiae deletion strains, strain wtn01, hits give low values 1.01 | S. cerevisiae strains, strain wild type, hits give low values 1.01
